Test results from PubChem BioAssay (NCATS).
“And” between values parts separate entries of the source, which are not always exact repeats. Equal entries are not always repeated. Results filed as inconclusive are left out. A structure can be active in one record and inactive in another. The source made the active and inactive calls. Calls come from the whole dose curve; as a rule, active = well fitted curve in the direction sought with a large enough effect; inconclusive = small, poorly fitted or top-dose-only effect, or another doubt; inactive = no such curve, though single readings can be large; an effect the other way counts as inactive or inconclusive.

Tested on: not listed separately
Experiment: Primary qHTS for inhibitors of nuclear receptor binding SET domain protein 2 (NSD2) in an isogenic RCH-ACV NSD2 p.E1099K mutant (9B) (AID 1645876); note: nearly all actives have a fitted effect of over 70% in size; note: potency is the fitted concentration of half-maximal effect; for activity change, negative = viability loss: % is set by controls: 0 for no effect and ±100 for the full control effect
Details: RCH-ACV NSD2 E1099K (9B) viability, CellTiter-Glo, 72 h; series mostly up to 44.9 µM; activity change, negative = viability loss: at the top concentration

SMILES | activity change, negative = viability loss | Potency | outcome
O=c1c2ccccc2nc2n1CCc1c-2[nH]c2ccccc12 | -6.17% (inactive) |  | 
COc1cccc(-c2ccc(NC(=O)C3=C(C(=O)O)CCC3)c(F)c2)c1 |  | 5.78 µM (active) and 2.95 µM (active) | 
O=C(c1cncc(Br)c1)N1CCC(N2CCCC2)CC1 |  |  | inactive

Tested on: not listed separately
Experiment: Primary qHTS for inhibitors of nuclear receptor binding SET domain protein 2 (NSD2) in an RCH-ACV wild type WT cells (2C) (AID 1645877); note: nearly all actives have a fitted effect of over 70% in size; note: potency is the fitted concentration of half-maximal effect; for activity change, negative = cell killing: % is set by controls: 0 for no effect and ±100 for the full control effect
Details: RCH-ACV (leukaemia line) NSD2 WT (2C) viability, CellTiter-Glo, 72 h; series mostly up to 44.9 µM; activity change, negative = cell killing: at the top concentration

SMILES | Potency | activity change, negative = cell killing | outcome
Nc1nccc(Oc2ccc(NC(=O)c3c[nH]cc(-c4ccc(F)cc4)c3=O)cc2F)c1Cl | 10.5 µM (active) |  | 
Nc1nc(NCCNc2ncc(-n3ccnc3)c(-c3ccc(Cl)cc3Cl)n2)ccc1[N+](=O)[O-] | 4.59 µM (active) and inactive |  | 
CNC(=O)c1ccc(-c2cnc3ncc(Cc4ccc5ncccc5c4)n3n2)cc1F |  | 0.728% (inactive) | 
Nc1nc(-c2nn(Cc3ccccc3F)c3ncccc23)nc(N)c1N1CCOCC1 |  |  | inactive [at 17.3 µM]
Nc1ncnc2c1c(-c1cnc3[nH]ccc3c1)nn2C1CCCC1 | 365 nM (active) and 417 nM (active) |  | 
CC[C@H](CO)Nc1nc(NCc2ccccc2)c2ncn(C(C)C)c2n1 | 13.2 µM (active) |  | 
Cc1cc(Nc2cc(NC(=O)c3c(Cl)cccc3Cl)ccn2)nc(N)n1 | 0.291 µM (active) |  | 
OCc1ccc(-c2ccc(-c3ccc(CO)s3)o2)s1 | 31.7 nM (active) and 1.32 µM (active) |  | 
COc1cc(-c2nn(C3CCC(N4CCN(C(C)=O)CC4)CC3)c3ncnc(N)c23)ccc1NC(=O)c1cc2ccccc2n1C (stereo not drawn) | 258 nM (active) and 1.05 µM (active) |  | 
CN1CC[C@@H](c2c(O)cc(O)c3c(=O)cc(-c4ccccc4Cl)oc23)[C@@H](O)C1 | 0.332 µM (active) |  | 
Cn1c(CNc2ccc(C(=N)N)cc2)nc2cc(C(=O)N(CCC(=O)O)c3ccccn3)ccc21 | inactive |  | 
Cc1c(CN2CCN(S(C)(=O)=O)CC2)sc2c(N3CCOCC3)nc(-c3cnc(N)nc3)nc12 | 32.5 nM (active) and 118 nM (active) |  | 
Cn1c(=O)n(-c2ccc(C(C)(C)C#N)cc2)c2c3cc(-c4cnc5ccccc5c4)ccc3ncc21 | 91.6 nM (active) and 42.8 nM (active) |  | 
CNC(=O)c1ccccc1Nc1nc(Nc2ccc(N3CCOCC3)cc2OC)ncc1Cl | 649 nM (active) and 1.05 µM (active) |  | 
Cc1cc(CN2CCN(c3c(Br)cnc4nc(-c5ccc(N6CCN(C)CC6)cc5)[nH]c34)CC2)no1 | 145 nM (active) and 296 nM (active) |  | 
c1cc(-c2cnn3cc(-c4ccc(OCCN5CCCCC5)cc4)cnc23)ccn1 | 2.91 µM (active) and 3.32 µM (active) |  | 
N#Cc1c(O)c2c(-c3ccc(-c4ccccc4O)cc3)csc2[nH]c1=O | inactive |  | 
COC(=O)C1=C(C)NC(C)=C(C(=O)OCCN2CCN(C(c3ccccc3)c3ccccc3)CC2)C1c1cccc([N+](=O)[O-])c1 (stereo not drawn) | 9.34 µM (active) |  | 
c1nc2nc(Nc3ccc(N4CCOCC4)cc3)nc(NC3CCCCC3)c2[nH]1 | 563 nM (active) and 525 nM (active) |  | 
CC(C)[C@H](C(=O)Nc1ccc(C(=O)NO)cc1)c1ccccc1 |  | -98.8% (inactive) | 
O=c1[nH]nc(Sc2ncc([N+](=O)[O-])s2)n1-c1ccc2c(c1)OCCO2 | 7.42 µM (active) |  | 
CCc1cc2c(cc1N1CCC(N3CCOCC3)CC1)C(C)(C)c1[nH]c3cc(C#N)ccc3c1C2=O | 1.42 µM (active) |  | 
NC(=O)c1cccc2cn(-c3ccc([C@@H]4CCCNC4)cc3)nc12 | 2.9 µM (active) and 2.35 µM (active) |  | 
COc1cc(C(=O)NS(=O)(=O)c2ccccc2C)ccc1Cc1cn(C)c2ccc(NC(=O)OC3CCCC3)cc12 | inactive |  | 
CN(c1ncccc1CNc1nc(Nc2ccc3c(c2)CC(=O)N3)ncc1C(F)(F)F)S(C)(=O)=O | 8.33 µM (active) |  | 
O=c1c2ccccc2nc2n1CCc1c-2[nH]c2ccccc12 |  | -19.5% (inactive) | 
COc1cccc(-c2ccc(NC(=O)C3=C(C(=O)O)CCC3)c(F)c2)c1 | 6.49 µM (active) and 3.72 µM (active) |  | 
O=C(c1cncc(Br)c1)N1CCC(N2CCCC2)CC1 |  | 4.22% (inactive) | 

Biological target: Catechol O-methyltransferase (Homo sapiens) (UniProt P21964)
Experiment: Confirmatory Screen for Target Class Profiling of Small Molecule Inhibitors of Methyltransferases (AID 1745852)
Details: MTase-Glo luminescence, SAH detection, recombinant enzyme; measured here: COMT max response; stronger effect = lower value

Sequence of Catechol O-methyltransferase (Homo sapiens) (P21964 whole entry, looked up): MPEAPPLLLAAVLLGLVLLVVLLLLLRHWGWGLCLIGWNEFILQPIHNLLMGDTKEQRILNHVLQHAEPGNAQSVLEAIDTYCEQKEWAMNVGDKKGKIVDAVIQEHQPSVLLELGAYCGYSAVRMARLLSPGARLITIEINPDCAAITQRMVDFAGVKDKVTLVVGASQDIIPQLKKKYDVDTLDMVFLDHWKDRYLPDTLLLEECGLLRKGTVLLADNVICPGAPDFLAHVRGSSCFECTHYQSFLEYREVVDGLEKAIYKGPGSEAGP

SMILES | activity
Nc1nccc(Oc2ccc(NC(=O)c3c[nH]cc(-c4ccc(F)cc4)c3=O)cc2F)c1Cl | -3.16%
Nc1nc(NCCNc2ncc(-n3ccnc3)c(-c3ccc(Cl)cc3Cl)n2)ccc1[N+](=O)[O-] | -0.828%
Nc1ncnc2c1c(-c1cnc3[nH]ccc3c1)nn2C1CCCC1 | -9.35%
Cc1c(C)n(Cc2ccc(-c3ccccc3C(=O)O)cc2)c2ccc(C(=O)N[C@@H](C)c3ccc([N+](=O)[O-])cc3)cc12 | -7.34%
Cn1c(CNc2ccc(C(=N)N)cc2)nc2cc(C(=O)N(CCC(=O)O)c3ccccn3)ccc21 | -2.15%
Cc1c(CN2CCN(S(C)(=O)=O)CC2)sc2c(N3CCOCC3)nc(-c3cnc(N)nc3)nc12 | -10.4%
N#Cc1c(O)c2c(-c3ccc(-c4ccccc4O)cc3)csc2[nH]c1=O | 1.41%
